What is called inhibition is the relative decrease from the control value, in per cent.

Molecules are shown by their SMILES. In all, about 360,000 compounds went through this assay and about 340 (0.094%) were called active. The entries come from a sample that favours actives as a whole. A number with no mark means an inactive call. No stated cut-off is given here; in the data, active means inhibition above about 40%; inconclusive means no clear call, values can overlap the other calls; inactive means below that.

The test system of the assay is 7,8-diaminopelargonic acid synthase BioA (Mycobacterium tuberculosis). In words: M. tuberculosis BioA enzyme inhibitors, primary screen, biochemical, plate reader, single point, HTS (AID 602481). The note with it: purified M. tuberculosis BioA enzyme, at 9.99 µM, active compounds read high.
Consider `O=C(Cc1ccccc1)N1C[C@H]2[C@@H](c3ccccc31)[C@H](CO)N2C(=O)C1CCOCC1`, for which the inhibition is -4.05%.
In the case of `CN(C)CC(=O)N1CCCCN2[C@@H](CO)[C@H](c3ccc(-c4cccnc4)cc3)[C@@H]2C1`, the inhibition was 0.035%.
Turning to `CCNC(=O)Nc1ccc2c(c1)C(=O)N(C)[C@@H]1CC[C@@H](CC(=O)NCCOC)O[C@@H]1CO2`, the inhibition is 0.346%.
Consider `CC(=O)N1[C@H](C(=O)N(C)C)[C@@H](CO)[C@@H]2Cn3c(ccc(-c4ccccc4)c3=O)[C@@H]21`, for which the inhibition is -1.69%.
For `CC(C)CC#Cc1ccc2c(c1)O[C@H](CN(C)Cc1ccccc1F)[C@@H](C)CN([C@@H](C)CO)S2(=O)=O` the value was 0.76%.
As for `C=CCn1c(SCc2c(C(=O)OC)sc(N)c2C(=O)OC)nnc1-c1ccc(Cl)cc1`, the inhibition is 51.8% (active).
As for `O=C(C1CCCC1)N1[C@H](CO)[C@@H]2c3ccccc3N(S(=O)(=O)c3ccccc3)C[C@@H]21`, the inhibition was 6.11%.
For `C[C@H]1CN([C@@H](C)CO)C(=O)c2cc(C3=CCCC3)cnc2O[C@@H]1CN(C)Cc1cccnc1`, the inhibition is 4.42%.
Consider `C[C@H](CO)N1C[C@H](C)[C@@H](CN(C)C(=O)Cc2cccnc2)Oc2ncc(-c3ccncc3)cc2C1=O`, for which the inhibition was 5.57%.
For `Cc1ccccc1S(=O)(=O)N1[C@H](C#N)[C@H](c2ccccc2)[C@@H]1CO`, the inhibition is -0.99%.
With `C[C@H](CO)N1C[C@H](C)[C@H](CN(C)Cc2cccc(C(=O)O)c2)Oc2ncc(-c3ccccc3F)cc2C1=O`, the inhibition was -3.23%.
For `C[C@@H]1CN([C@@H](C)CO)C(=O)Cc2cc(NC(=O)C3CCCCC3)ccc2O[C@H]1CN(C)C(=O)Nc1ccccc1`, the inhibition is 0.073%.
Take `COCC(=O)N1[C@H](CO)[C@@H](c2ccccc2)[C@H]1CN(C)C(=O)c1ccncc1`: the inhibition was -4.1%.
`Cc1nc(=O)c(-c2ccccc2)c(C)n1-c1ccc(Br)cc1`: the inhibition is 42.7% (active).
For `Cc1noc(C)c1NC(=O)N(C)C[C@H]1Oc2ccc(NC(=O)Nc3ccc(C(F)(F)F)cc3)cc2CC(=O)N([C@@H](C)CO)C[C@@H]1C` the value was -2.44%.
Take `O=C(c1ccncc1)N1CC[C@@H]2[C@H]1c1cc(Br)ccc1N[C@@H]2CO`: the inhibition is 104% (active).
As for `CCCNC(=O)N1C[C@H](C)[C@H](OC)CN(C)C(=O)c2cc(NC(=O)CC)ccc2OC[C@H]1C`, the inhibition was 0.679%.
`O=C(CC1CC1)N1[C@@H]2CN(S(=O)(=O)c3ccc(F)cc3)c3ccccc3[C@@H]2[C@@H]1CO`: the inhibition was 3.83%.
For the compound `S=C1NC(c2ccccc2)=NCN1c1ccc(Br)cc1`, the inhibition was 0.0265%.
On to `C=CCn1c(SCc2cc(C(=O)OC)c(C)o2)nnc1-c1ccncc1`, for which the inhibition is 5.32%.
Consider `CC(C)NC(=O)N1CCCCN2[C@@H](CO)[C@@H](c3ccc(C#C[C@@H](C)O)cc3)[C@@H]2C1`, for which the inhibition was 2.83%.
For `Cc1ccc(S(=O)(=O)N[C@H]2C=C[C@@H](CC(=O)NCCc3ccncc3)O[C@@H]2CO)cc1` the value was 2.21%; for `COc1ccc2c3c(c(=O)oc2c1OCC(=O)C(C)(C)C)CCCC3`, 0.336%; for `O=C(C[C@H]1C[C@@H]2c3cc(NC(=O)CC4CC4)ccc3O[C@@H]2[C@@H](CO)O1)NCc1cc(F)ccc1F`, -0.019%.
The same measure for `CC(=O)c1ccc(N2CCN(C(=O)c3ccc4nc[nH]c4c3)CC2)cc1`: 57% (active).
Consider `CN1c2ccc(-c3ccccc3)cc2[C@H]2[C@H](CCN2C(=O)Cc2ccccn2)[C@H]1CO`, for which the inhibition is 50.1% (active).
In the case of `CC(=O)N[C@@H]1C=C[C@H](CC(=O)NCC2CCCCC2)O[C@H]1CO`, the inhibition is -0.006%.
As for `CC(C)(C)S(=O)N1Cc2cc(C(=O)O)nc(-c3cccc(-c4cc5ccccc5o4)c3)c2[C@@H]1CCO` (some centres undefined), the inhibition was -0.446%.
In the case of `CC(C)CC#Cc1ccc2c(c1)O[C@H](CN(C)C(=O)Cc1cccnc1)[C@H](C)CN([C@@H](C)CO)S2(=O)=O`, the inhibition was 5.43%.
For the compound `CC(C)NC(=O)Nc1ccc2c(c1)C(=O)N([C@H](C)CO)C[C@H](C)[C@@H](CN(C)S(C)(=O)=O)OCCCC[C@@H](C)O2`, the inhibition was -1.93%.
As for `Cc1c(OC(C)C(=O)NCC2CCC(C(=O)O)CC2)ccc2c1oc(=O)c1ccccc12` (centres undefined), the inhibition is 43.7% (active).
Consider `CN1C(=O)c2cc(NS(=O)(=O)c3ccc(F)cc3)ccc2OC[C@@H]2O[C@@H](CC(=O)O)CC[C@H]21`, for which the inhibition is 0.387%.
Turning to `C[C@@H]1CCCCO[C@@H](CN(C)C(=O)Nc2ccc3c(c2)OCO3)[C@H](C)CN([C@H](C)CO)C(=O)c2cc(NC(=O)CCCN(C)C)ccc2O1`, the inhibition is 1.19%.
As for `CN(C)c1ccc2c(c1)[C@H]1C[C@H](CC(=O)NCc3ccc(Cl)cc3)O[C@H](CO)[C@H]1O2`, the inhibition was 0.352%.
`C[C@@H](NC(=O)C[C@H]1C=C[C@H](NC(=O)C2CCOCC2)[C@H](CO)O1)c1ccccc1`: the inhibition is 1.84%.
For `CCN1[C@@H]2c3ccc(C4=CCCC4)c(=O)n3C[C@@H]2[C@@H](CO)[C@@H]1C(=O)NCc1ccccn1` the value was -3.69%.
Turning to `Cc1cc(=O)oc2c(C)c(OC(C)C(=O)NC3CCN(Cc4ccccc4)CC3)ccc12` (centres undefined), the inhibition was -3.72%.
For `C[C@@H]1CN([C@@H](C)CO)C(=O)c2cccc(NS(=O)(=O)c3ccc(F)cc3)c2O[C@H]1CN(C)S(=O)(=O)c1cccs1`, the inhibition was -1.23%.
Take `Cc1ccccc1S(=O)(=O)N1[C@H](CO)[C@@H](c2ccc(-c3ccccc3)cc2)[C@@H]1C#N`: the inhibition was -1.28%.
For `CC1(C)CC(=O)C=C(c2ccc(Cl)c(C(F)(F)F)c2)C1`, the inhibition was -0.352%.
Consider `CO[C@H](CN(C)S(=O)(=O)c1ccc(Cl)cc1)[C@@H](C)CN(Cc1ccccc1Cl)[C@H](C)CO`, for which the inhibition is -0.783%.
Regarding `C[C@H](CO)N1C[C@H](C)[C@@H](CN(C)C)Oc2ccc(NS(=O)(=O)c3cccs3)cc2C1=O`, the inhibition is 2.81%.
For `CCC(=O)N1[C@H](CO)[C@@H]2c3ccccc3N(S(=O)(=O)c3ccccc3C)C[C@@H]21` the value was -6.45%.
Regarding `O=C(c1cccnc1)N1CC[C@@H]2[C@@H](CO)Nc3ccc(-c4ccccc4)cc3[C@@H]21`, the inhibition is 18.1%.

(Values after PubChem BioAssay AID602481 (Broad Institute, 2012).)
